Key:
Assay in all cases: log2 ratio of Biotin-Ahx-Ub-VS probe labelling (fragment/DMSO); higher = less target engagement (more negative = stronger competition), active = hit call of the paper (q ≤ 0.05, log2 ratio ≤ -1)
Details in all cases: compound concentration: 200 uM; treatment time: 3 h
OTUD6B = molecular target: T1, OTUD6B (UniProt Q8N6M0)
T1 sequence (whole entry): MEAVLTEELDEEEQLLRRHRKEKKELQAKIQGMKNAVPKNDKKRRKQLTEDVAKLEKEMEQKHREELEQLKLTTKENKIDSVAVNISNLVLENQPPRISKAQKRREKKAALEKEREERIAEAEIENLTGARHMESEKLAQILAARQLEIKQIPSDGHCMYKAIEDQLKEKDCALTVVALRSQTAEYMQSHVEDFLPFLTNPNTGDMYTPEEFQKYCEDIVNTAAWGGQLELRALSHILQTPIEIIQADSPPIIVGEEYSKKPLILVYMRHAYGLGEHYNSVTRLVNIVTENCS
Method in brief: (§1)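 Global-median-normalised Spectronaut label-free quantities were compared by unpaired t-test, and values are average log2 ratios of fragment over vehicle. Only proteins with ≥2 unique peptides were used. HEK293T lysate (495 µg per sample) was treated in triplicate with fragment at 200 µM or vehicle for 3 h and then with Biotin-Ahx-Ub-VS at 0.5 µM final for 1 h. Labelled DUBs were then NeutrAvidin-enriched, digested with LysC and trypsin, and run by diaPASEF LC-MS/MS.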

OTUD7B = molecular target: T2, OTUD7B (UniProt Q6GQQ9)
T2 sequence (whole entry): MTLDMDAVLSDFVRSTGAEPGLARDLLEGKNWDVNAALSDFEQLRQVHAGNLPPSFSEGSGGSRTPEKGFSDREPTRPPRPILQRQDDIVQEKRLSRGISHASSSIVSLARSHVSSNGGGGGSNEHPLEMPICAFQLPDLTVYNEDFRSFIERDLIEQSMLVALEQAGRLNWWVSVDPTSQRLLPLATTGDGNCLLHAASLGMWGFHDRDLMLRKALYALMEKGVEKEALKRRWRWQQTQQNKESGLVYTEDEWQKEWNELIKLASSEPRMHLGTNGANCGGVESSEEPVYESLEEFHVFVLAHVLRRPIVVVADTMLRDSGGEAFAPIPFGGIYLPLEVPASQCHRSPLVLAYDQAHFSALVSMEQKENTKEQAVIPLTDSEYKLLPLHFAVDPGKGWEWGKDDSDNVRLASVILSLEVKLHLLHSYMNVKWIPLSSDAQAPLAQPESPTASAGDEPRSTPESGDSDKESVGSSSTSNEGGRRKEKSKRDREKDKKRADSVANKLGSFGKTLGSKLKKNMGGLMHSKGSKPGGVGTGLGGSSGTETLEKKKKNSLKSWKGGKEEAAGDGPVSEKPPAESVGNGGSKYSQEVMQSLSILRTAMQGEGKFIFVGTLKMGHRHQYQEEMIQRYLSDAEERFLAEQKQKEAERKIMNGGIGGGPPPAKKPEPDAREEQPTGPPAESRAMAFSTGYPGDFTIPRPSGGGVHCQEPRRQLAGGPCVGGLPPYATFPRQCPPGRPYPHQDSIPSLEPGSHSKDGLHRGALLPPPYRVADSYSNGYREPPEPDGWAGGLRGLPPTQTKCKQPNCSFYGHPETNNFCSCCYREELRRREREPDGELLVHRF
Method in brief: as §1

PRPF8 = PRPF8 (UniProt Q6P2Q9)
Method in brief: as §1

PSMD7 = molecular target: T3, PSMD7 (UniProt P51665)
T3 sequence (whole entry): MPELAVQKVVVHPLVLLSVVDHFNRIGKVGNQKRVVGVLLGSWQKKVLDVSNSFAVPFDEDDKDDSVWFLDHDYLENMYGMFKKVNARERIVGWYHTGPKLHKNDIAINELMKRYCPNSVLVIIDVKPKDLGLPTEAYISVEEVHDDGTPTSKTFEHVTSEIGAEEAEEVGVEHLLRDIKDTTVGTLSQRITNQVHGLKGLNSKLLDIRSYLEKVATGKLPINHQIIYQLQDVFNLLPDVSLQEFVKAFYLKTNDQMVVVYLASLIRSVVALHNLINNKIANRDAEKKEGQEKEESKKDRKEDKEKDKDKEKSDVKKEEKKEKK
Method in brief: as §1

UCHL1 = UCHL1 (UniProt P09936)
Method in brief: as §1

UCHL3 = molecular target: T4, UCHL3 (UniProt P15374)
T4 sequence (whole entry): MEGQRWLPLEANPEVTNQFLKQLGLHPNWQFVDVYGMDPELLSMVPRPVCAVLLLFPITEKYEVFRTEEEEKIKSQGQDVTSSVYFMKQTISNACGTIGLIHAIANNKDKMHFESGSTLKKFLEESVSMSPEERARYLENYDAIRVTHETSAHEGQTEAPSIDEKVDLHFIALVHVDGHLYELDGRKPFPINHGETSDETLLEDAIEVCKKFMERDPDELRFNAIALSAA
Method in brief: as §1

UCHL5 = molecular target: T5, UCHL5 (UniProt Q9Y5K5)
T5 sequence (whole entry): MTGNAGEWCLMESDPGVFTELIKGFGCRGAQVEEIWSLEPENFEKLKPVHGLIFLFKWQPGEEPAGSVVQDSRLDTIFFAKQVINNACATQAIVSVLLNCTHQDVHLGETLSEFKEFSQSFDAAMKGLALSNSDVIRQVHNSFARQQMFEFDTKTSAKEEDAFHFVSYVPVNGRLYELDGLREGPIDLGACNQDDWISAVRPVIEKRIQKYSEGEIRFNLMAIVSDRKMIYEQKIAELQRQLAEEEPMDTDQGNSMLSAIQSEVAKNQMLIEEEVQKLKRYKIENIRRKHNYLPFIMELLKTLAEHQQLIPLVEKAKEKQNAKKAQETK
Method in brief: as §1

USP10 = USP10 (UniProt Q14694)
Method in brief: as §1

USP15 = molecular target: T6, USP15 (UniProt Q9Y4E8)
T6 sequence (whole entry): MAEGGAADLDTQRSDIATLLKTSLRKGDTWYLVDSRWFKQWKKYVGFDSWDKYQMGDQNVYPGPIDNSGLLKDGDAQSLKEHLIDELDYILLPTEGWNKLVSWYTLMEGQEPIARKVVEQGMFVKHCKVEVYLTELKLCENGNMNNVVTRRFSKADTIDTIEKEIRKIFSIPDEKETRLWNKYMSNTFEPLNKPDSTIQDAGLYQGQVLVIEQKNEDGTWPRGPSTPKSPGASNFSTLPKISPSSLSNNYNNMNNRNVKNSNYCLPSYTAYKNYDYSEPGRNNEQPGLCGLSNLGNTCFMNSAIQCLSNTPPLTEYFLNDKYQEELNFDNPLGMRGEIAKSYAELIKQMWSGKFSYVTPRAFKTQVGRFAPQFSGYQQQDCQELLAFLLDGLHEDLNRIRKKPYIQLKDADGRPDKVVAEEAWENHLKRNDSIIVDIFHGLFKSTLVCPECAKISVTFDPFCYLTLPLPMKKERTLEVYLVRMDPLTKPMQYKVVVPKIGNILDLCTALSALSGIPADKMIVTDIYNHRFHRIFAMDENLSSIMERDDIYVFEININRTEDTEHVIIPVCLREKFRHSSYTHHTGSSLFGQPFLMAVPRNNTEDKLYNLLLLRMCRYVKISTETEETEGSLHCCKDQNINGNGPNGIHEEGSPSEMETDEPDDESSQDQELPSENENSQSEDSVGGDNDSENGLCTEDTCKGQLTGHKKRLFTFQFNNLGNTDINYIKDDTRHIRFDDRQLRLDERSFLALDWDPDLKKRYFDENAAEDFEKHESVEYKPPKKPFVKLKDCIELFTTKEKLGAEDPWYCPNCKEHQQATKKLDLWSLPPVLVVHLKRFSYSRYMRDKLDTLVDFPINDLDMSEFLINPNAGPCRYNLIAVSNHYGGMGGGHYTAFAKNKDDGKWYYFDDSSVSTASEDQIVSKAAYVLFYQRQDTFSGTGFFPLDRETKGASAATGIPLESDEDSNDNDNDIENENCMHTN
Method in brief: as §1

Measured: log2 ratio of Biotin-Ahx-Ub-VS probe labelling

USP10, sequence (Q14694 whole entry): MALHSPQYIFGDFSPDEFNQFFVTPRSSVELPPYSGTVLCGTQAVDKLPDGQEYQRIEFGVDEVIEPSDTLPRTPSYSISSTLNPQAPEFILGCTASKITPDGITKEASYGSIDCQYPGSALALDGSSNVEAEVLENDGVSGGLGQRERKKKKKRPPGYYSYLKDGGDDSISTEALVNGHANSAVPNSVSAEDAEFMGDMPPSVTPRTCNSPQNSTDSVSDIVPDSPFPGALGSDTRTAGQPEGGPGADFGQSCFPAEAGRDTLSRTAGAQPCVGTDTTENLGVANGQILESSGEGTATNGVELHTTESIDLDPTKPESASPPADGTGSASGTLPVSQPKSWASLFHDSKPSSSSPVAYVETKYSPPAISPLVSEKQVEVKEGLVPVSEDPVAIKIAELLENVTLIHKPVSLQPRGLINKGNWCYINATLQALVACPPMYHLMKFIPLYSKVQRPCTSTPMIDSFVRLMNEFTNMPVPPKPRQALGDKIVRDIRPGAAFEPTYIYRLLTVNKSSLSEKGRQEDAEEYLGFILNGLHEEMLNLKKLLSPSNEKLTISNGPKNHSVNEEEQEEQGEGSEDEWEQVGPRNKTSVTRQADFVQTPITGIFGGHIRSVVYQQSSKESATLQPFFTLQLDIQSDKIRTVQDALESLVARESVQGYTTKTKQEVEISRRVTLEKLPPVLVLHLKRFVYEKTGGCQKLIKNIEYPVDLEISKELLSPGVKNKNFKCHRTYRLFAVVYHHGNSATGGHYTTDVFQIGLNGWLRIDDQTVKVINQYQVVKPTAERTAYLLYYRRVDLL
UCHL1, sequence (P09936 whole entry, looked up): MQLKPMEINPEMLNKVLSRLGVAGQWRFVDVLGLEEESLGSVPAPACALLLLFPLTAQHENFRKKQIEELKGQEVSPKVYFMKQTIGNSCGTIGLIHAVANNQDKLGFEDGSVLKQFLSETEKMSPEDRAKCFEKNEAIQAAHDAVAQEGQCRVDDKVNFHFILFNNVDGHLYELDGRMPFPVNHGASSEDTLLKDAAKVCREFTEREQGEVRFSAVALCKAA

CCC1c2ccsc2CCN1C(=O)CCl (centres undefined)
inactive: OTUD6B -0.158 | OTUD7B -0.505 | PRPF8 0.237 | PSMD7 -0.0765 | UCHL3 -0.00293 | UCHL5 -0.25 | USP10 -0.134 | USP15 -0.298
active: UCHL1 -1.35
